Reference: PubChem BioAssay (NCI)
Values joined by “and” are separate entries in the source; they are usually repeats but may differ in a detail not shown here. Identical values can stand only once. About 79,000 compounds went through this panel and 15% of them were active in at least one assay; those are over-represented in the sample as a whole. Some structures have more than one record in an assay (separate samples or runs), and their calls can disagree. Active and inactive are the calls of the source. No stated cut-off is given here; in the data, active means growth inhibition above about 70%; inactive means the rest.

Assays:
[1] = NCI Yeast Anticancer Drug Screen. Data for the rad52 strain (AID 147);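 further: 0% = growth of vehicle-treated control cultures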; settings: S. cerevisiae rad52 mutant growth inhibition, stronger effect = higher value
How it was run: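 The repair-mutant yeast strain was incubated with compounds, then growth was read and inhibition derived relative to vehicle.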

[2] = NCI Yeast Anticancer Drug Screen. Data for the wt1 strain (AID 149);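 further: 0% = growth of vehicle-treated wt1 cultures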; settings: S. cerevisiae wt1 strain (SPY 50644) growth inhibition, stronger effect = higher value
How it was run: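 Vehicle-normalised growth inhibition; strain wt1; compound exposure.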

[3] = NCI Yeast Anticancer Drug Screen. Data for the rad50EPP+ strain (AID 151);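 further: 0% = growth of vehicle-treated control cultures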; settings: S. cerevisiae rad50 mutant strain, stronger effect = higher value
How it was run: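 Vehicle-normalised growth inhibition; rad50EPP+ yeast strain, altered in DNA damage repair, compound-treated.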

[4] = NCI Yeast Anticancer Drug Screen. Data for the mgt1 strain (AID 153); settings: S. cerevisiae mgt1 mutant growth inhibition, stronger effect = higher value
How it was run: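 Vehicle-normalized growth inhibition is determined in mgt1 yeast, a strain selected for a defined alteration in DNA repair or cell cycle control.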

[5] = NCI Yeast Anticancer Drug Screen. Data for the rad50 strain (AID 155);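 further: 0% = growth of vehicle-only cultures of the same strain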; settings: S. cerevisiae rad50 strain growth inhibition, stronger effect = higher value
How it was run: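 A DNA repair-deficient yeast mutant serves as the test organism; compound-induced growth inhibition is calculated against vehicle-treated cells.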

[6] = NCI Yeast Anticancer Drug Screen. Data for the mec2-1 strain (AID 157); settings: S. cerevisiae mec2-1 strain, stronger effect = higher value
How it was run: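 Mutant yeast (mec2-1) grown with compound; growth inhibition relative to vehicle control reported.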

[7] = NCI Yeast Anticancer Drug Screen. Data for the rad14 strain (AID 159);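 further: 0% = growth of vehicle-treated control cultures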; settings: S. cerevisiae rad14 strain growth inhibition, stronger effect = higher value
How it was run: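 Vehicle-treated cultures served as the baseline for growth inhibition of a DNA repair-mutant yeast strain exposed to each compound.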

[8] = NCI Yeast Anticancer Drug Screen. Data for the sgs1 mgt1 strain (AID 161);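 further: 0% = growth of cultures given vehicle only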; settings: S. cerevisiae sgs1 mgt1 strain, stronger effect = higher value
How it was run: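 Percent growth inhibition was derived by comparing compound-exposed mutant yeast with vehicle-exposed cultures. The strain carries alterations in DNA damage repair.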

[9] = NCI Yeast Anticancer Drug Screen. Data for the CLN2oe strain (AID 163);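 further: 0% = growth of vehicle-only control cultures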; settings: S. cerevisiae CLN2oe strain, stronger effect = higher value
How it was run: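 Compounds are applied to yeast harbouring a defined cell-cycle control change; reduced growth compared with vehicle-treated controls gives the value.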

[10] = NCI Yeast Anticancer Drug Screen. Data for the cln2 rad14 strain (AID 165);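 further: 0% = growth equal to vehicle treated cultures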; settings: S. cerevisiae cln2 rad14 strain, stronger effect = higher value
How it was run: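 Readout is yeast growth inhibition versus vehicle-treated controls, using a strain with cln2 and rad14 alterations exposed to compound.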

[11] = NCI Yeast Anticancer Drug Screen. Data for the bub3 strain (AID 167); settings: S. cerevisiae bub3 mutant strain, stronger effect = higher value
How it was run: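 Inhibition values come from growth of compound-treated mutant yeast normalised to vehicle-treated controls.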

[12] = NCI Yeast Anticancer Drug Screen. Data for the wt2 strain (AID 169);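 further: 0% = growth of vehicle-treated yeast cultures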; settings: S. cerevisiae wt2 strain growth inhibition, stronger effect = higher value
How it was run: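 Against vehicle-treated controls, the growth of yeast exposed to each compound was compared, and the inhibition was recorded.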

[13] = NCI Yeast Anticancer Drug Screen. Data for the mlh1 strain (AID 171);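 further: 0% = growth of vehicle-treated control cultures of the same strain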; settings: S. cerevisiae mlh1 strain growth inhibition, stronger effect = higher value
How it was run: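 Measured: yeast growth. Reference: vehicle-treated controls. Organism: strain with a defined alteration affecting DNA damage repair or cell cycle control, treated with compound.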

[14] = NCI Yeast Anticancer Drug Screen. Data for the sgs1 strain (AID 173);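 further: 0% = growth of vehicle-only control cultures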; settings: S. cerevisiae sgs1 mutant, stronger effect = higher value
How it was run: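 Each compound was added to cultures of the altered yeast strain. Growth was recorded, and inhibition was derived by comparison with vehicle controls.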

[15] = NCI Yeast Anticancer Drug Screen. Data for the mlh1 rad18 strain (AID 175); settings: S. cerevisiae mlh1 rad18 strain growth inhibition, stronger effect = higher value
How it was run: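 Genetically defined yeast (DNA repair-deficient) exposed to compounds; growth inhibition determined relative to vehicle.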

[16] = NCI Yeast Anticancer Drug Screen. Data for the rad18 strain (AID 177); settings: S. cerevisiae rad18 mutant growth inhibition, stronger effect = higher value
How it was run: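 Vehicle-treated cultures served as the baseline for scoring compound-induced growth inhibition in DNA-repair-mutant yeast.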

[17] = at 5.0 µM (retest, dose inferred, filed as 0.5)
[18] = at 50.0 µM (retest, dose inferred, filed as 5.0)

Measured: growth inhibition

COc1ccc(C(=O)C(CN(C)C)CN(C)C)cc1
active: [4]; at 100.0 µM 77% | [6]; at 50.0 µM 74.2% and 75.8% | [11]; at 100.0 µM 74% | [12]; at 100.0 µM 79% | [13]; at 100.0 µM 74% | [14]; at 100.0 µM 78%
0.15% (inactive) and 75.1% (active): [11]; at 50.0 µM
92% (active) and 27% (inactive): [15]; [18]
inactive: [1]; at 1.2 µM -14% | [1]; at 3.7 µM 30% | [1]; at 11.0 µM 30% | [1]; at 33.0 µM 29% | [1]; at 100.0 µM 48% | [2]; at 1.2 µM -5% | [2]; at 3.7 µM -1% | [2]; at 11.0 µM -4% | [2]; at 33.0 µM 3% | [2]; at 100.0 µM 40% | [3]; at 1.2 µM 10% | [3]; at 3.7 µM 19% | [3]; at 11.0 µM 9% | [3]; at 33.0 µM 13% | [3]; at 100.0 µM 17% | [4]; at 1.2 µM -26% | [4]; at 3.7 µM -12% | [4]; at 11.0 µM -8% | [4]; at 33.0 µM 11% | [5]; at 1.2 µM 7% | [5]; at 3.7 µM -1% | [5]; [17] 26% and 8% | [5]; at 11.0 µM -2% | [5]; at 33.0 µM 11% | [5]; [18] 52% and 35% | [5]; at 50.0 µM 35.8% and 45.3% | [5]; at 100.0 µM 51% | [6]; at 1.2 µM -20% | [6]; at 3.7 µM -9% | [6]; [17] 14% and 1% | [6]; at 11.0 µM -4% | [6]; at 33.0 µM 9% | [6]; [18] 63% and 41% | [6]; at 100.0 µM 68% | [7]; at 1.2 µM -13% | [7]; at 3.7 µM -8% | [7]; at 11.0 µM -2% | [7]; at 33.0 µM 19% | [7]; at 100.0 µM 24% | [8]; [17] 34% and 14% | [8]; [18] 59% and 35% | [8]; at 50.0 µM 32.8% and 61.8% | [9]; at 1.2 µM 15% | [9]; at 3.7 µM 12% | [9]; at 11.0 µM 6% | [9]; at 33.0 µM 33% | [9]; at 100.0 µM 46% | [10]; [17] 11% and 20% | [10]; [18] 31% and 36% | [10]; at 50.0 µM 21.6% and 30.7% | [11]; at 1.2 µM -18% | [11]; at 3.7 µM -5% | [11]; [17] 21% and 19% | [11]; at 11.0 µM -2% | [11]; at 33.0 µM 11% | [11]; [18] 51% and 33% | [12]; at 1.2 µM 12% | [12]; at 3.7 µM 1% | [12]; at 11.0 µM 4% | [12]; at 33.0 µM 36% | [13]; at 1.2 µM -32% | [13]; at 3.7 µM -15% | [13]; at 11.0 µM -13% | [13]; at 33.0 µM 4% | [14]; at 1.2 µM -7% | [14]; at 3.7 µM 29% | [14]; at 11.0 µM 26% | [14]; at 33.0 µM 32% | [15]; [17] 57% and 12% | [15]; at 50.0 µM 8.1% and 64.3% | [16]; at 1.2 µM -3% | [16]; at 3.7 µM -8% | [16]; at 11.0 µM -23% | [16]; at 33.0 µM -3% | [16]; at 100.0 µM 66%

Nc1ncc(-c2ccc(Br)cc2)s1
active: [1]; at 33.0 µM 92% | [1]; at 100.0 µM 98% | [2]; at 33.0 µM 92% | [2]; at 100.0 µM 98% | [3]; at 33.0 µM 93% | [3]; at 100.0 µM 97% | [4]; at 33.0 µM 95% | [4]; at 100.0 µM 98% | [5]; at 33.0 µM 91% | [5]; at 50.0 µM 89.5% | [5]; at 100.0 µM 97% | [6]; at 33.0 µM 92% | [6]; at 50.0 µM 93% | [6]; at 100.0 µM 98% | [7]; at 33.0 µM 93% | [7]; at 100.0 µM 97% | [8]; [18] 99% | [8]; at 50.0 µM 92.7% | [9]; at 33.0 µM 90% | [9]; at 100.0 µM 97% | [10]; [18] 99% | [10]; at 50.0 µM 90.3% | [11]; at 33.0 µM 82% | [11]; [18] 99% | [11]; at 50.0 µM 89.8% | [11]; at 100.0 µM 97%
inactive: [1]; at 1.2 µM 20% | [1]; at 3.7 µM 35% | [1]; at 11.0 µM 36% | [2]; at 1.2 µM 9% | [2]; at 3.7 µM 17% | [2]; at 11.0 µM 22% | [3]; at 1.2 µM 19% | [3]; at 3.7 µM 29% | [3]; at 11.0 µM 47% | [4]; at 1.2 µM 1% | [4]; at 3.7 µM -1% | [4]; at 11.0 µM 2% | [5]; at 1.2 µM 7% | [5]; at 3.7 µM 7% | [5]; [17] 51% | [5]; at 11.0 µM 13% | [5]; [18] 51% | [6]; at 1.2 µM -22% | [6]; at 3.7 µM -1% | [6]; [17] 53% | [6]; at 11.0 µM -15% | [6]; [18] 55% | [7]; at 1.2 µM -25% | [7]; at 3.7 µM -8% | [7]; at 11.0 µM -1% | [8]; [17] 18% | [9]; at 1.2 µM 21% | [9]; at 3.7 µM 3% | [9]; at 11.0 µM -7% | [10]; [17] 56% | [11]; at 1.2 µM -8% | [11]; at 3.7 µM -8% | [11]; [17] -18% | [11]; at 11.0 µM -11%
